Measurements taken from PubChem BioAssay AID504734 (The Scripps Research Institute Molecular Screening Center, 2011).
About 730 (0.21%) of roughly 340,000 compounds were called active. The list comes from a sample in which actives are over-represented; it also holds similar structures and randomly drawn compounds. Values without a mark were called inactive.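 The calls were made as follows: active = inhibition above the mean over all tested compounds plus 3 SD (cut at about 21% in these data); inactive = the rest.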

Biological target: Toll-like receptor 9 (Homo sapiens) + Myeloid differentiation primary response protein MyD88 (Homo sapiens) (UniProt Q9NR96+Q99836)
Sequence (Q99836 whole entry, looked up): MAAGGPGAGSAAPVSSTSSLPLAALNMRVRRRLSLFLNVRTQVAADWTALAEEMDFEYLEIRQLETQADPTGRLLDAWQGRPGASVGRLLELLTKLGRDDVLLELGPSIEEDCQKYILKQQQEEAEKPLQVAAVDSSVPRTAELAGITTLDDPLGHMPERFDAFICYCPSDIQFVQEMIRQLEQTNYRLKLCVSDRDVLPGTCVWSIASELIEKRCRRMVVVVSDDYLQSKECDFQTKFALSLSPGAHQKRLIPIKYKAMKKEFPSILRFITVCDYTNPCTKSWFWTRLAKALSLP
Sequence (Q9NR96 whole entry, looked up): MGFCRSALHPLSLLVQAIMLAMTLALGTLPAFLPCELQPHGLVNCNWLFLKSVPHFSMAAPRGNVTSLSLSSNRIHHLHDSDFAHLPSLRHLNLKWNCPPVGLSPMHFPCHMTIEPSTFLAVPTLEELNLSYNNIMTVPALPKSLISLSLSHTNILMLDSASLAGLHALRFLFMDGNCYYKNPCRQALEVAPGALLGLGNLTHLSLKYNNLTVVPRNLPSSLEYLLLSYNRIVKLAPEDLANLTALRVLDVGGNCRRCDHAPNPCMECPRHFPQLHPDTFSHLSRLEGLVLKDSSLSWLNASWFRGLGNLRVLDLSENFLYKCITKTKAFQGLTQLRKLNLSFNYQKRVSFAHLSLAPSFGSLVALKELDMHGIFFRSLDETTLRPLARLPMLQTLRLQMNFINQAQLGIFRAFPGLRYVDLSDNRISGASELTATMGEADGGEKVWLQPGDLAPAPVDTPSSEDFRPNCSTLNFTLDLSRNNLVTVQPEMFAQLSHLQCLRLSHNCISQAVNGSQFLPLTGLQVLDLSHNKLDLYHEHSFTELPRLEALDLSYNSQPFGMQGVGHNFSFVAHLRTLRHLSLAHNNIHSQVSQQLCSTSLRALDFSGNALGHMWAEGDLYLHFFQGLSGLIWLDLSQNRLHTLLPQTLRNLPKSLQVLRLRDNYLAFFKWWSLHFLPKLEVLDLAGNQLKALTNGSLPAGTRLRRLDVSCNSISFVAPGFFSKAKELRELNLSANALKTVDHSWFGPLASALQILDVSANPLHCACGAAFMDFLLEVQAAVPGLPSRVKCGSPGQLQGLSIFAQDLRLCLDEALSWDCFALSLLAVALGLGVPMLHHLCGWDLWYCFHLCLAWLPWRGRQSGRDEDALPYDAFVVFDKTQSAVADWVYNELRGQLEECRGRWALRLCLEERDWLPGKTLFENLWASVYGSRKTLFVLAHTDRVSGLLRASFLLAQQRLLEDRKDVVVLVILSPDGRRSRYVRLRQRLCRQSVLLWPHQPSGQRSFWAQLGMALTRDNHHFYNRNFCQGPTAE
Assay: inhibitors of TLR9-MyD88 association in cells, primary screen, cell-based, CHO, BLA complementation, fluorescence (AID 504734);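 also: 0% = DMSO only wells and 100% = clavulanate BLA inhibitor control wells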
Conditions: CHO BLA complementation TLR9-MyD88, CCF4 FRET ratio; at 4.98 µM; hits give high values

SMILES	inhibition
CC1CC(C)CN(S(=O)(=O)c2cccc(C(=O)N3C(=O)c4cccc(N)c4C3=O)c2)C1 (centres undefined)	-15.2%
O=C(Cc1ccc([N+](=O)[O-])cc1)NCCS(=O)(=O)N1CCN(c2ccccc2)CC1	12.1%
O=C(O)/C=C/c1ccc(S(=O)(=O)N2CCCCCC2)cc1	-16.4%
O=C(O)c1ccccc1Cc1ccc(F)c2ccccc12	0.89%
Cc1nc2ccccc2nc1CC(O)(c1ccccc1)c1ccccc1	2.03%
Cc1cc2cc3n(c2nn1)N=C(Cl)CC3	-2.59%
O=C(COC(=O)/C=C/c1cccs1)NC1CCCCC1	2.5%
Cc1cccc(CS(=O)(=O)c2ncc(Cl)c(C(=O)Nc3ccc(F)cc3)n2)c1	35.3% (active)
O=C(O)COc1ccc(/C=N/O)cc1Br	7.44%
O=C(COC(=O)c1cncc(Br)c1)Nc1ccc(S(=O)(=O)N2CCOCC2)cc1	-5.67%
Cc1ccccc1OCCOc1ccc([N+](=O)[O-])cc1/C=N/n1cnnc1	-3.95%
Cc1nc2ccccn2c(=O)c1NC(=O)c1ccc(Br)o1	-8.57%
COc1ccc(C2CC(c3cccs3)=NN2c2nc(C)c(C(C)=O)s2)cc1OC (centres undefined)	-3.47%
CCOC(=O)C(C(=O)c1ccccc1)C(c1ccccc1)c1nccc2ccccc12 (centres undefined)	-3.27%
C[C@H](CO)N1C[C@H](C)[C@H](CN(C)C(=O)c2ccncc2)OCc2ccccc2-c2c(n(C)c3ccccc23)C1=O	7.41%
O=c1[nH]c2ccccc2n1C1CCN(CCOc2ccccc2)CC1	-9.37%
COc1ccc(-c2nn(-c3ccccc3)cc2/C=N/Nc2ccccn2)cc1OC	27.6% (active)
C[N+](C)(C)CCNC(=O)c1cc[n+](Cc2ccccc2)c(/C=N/O)c1	22.8% (active)
CCCCCCNC(=O)O[C@]12C[C@@H](C(=O)OC)[C@@H](C(=O)OC)C[C@@]1(O)CN(S(=O)(=O)c1ccc(C)cc1)C2	-7.21%
OCCNc1nc(Nc2ccc(Cl)c(Cl)c2)nc2ccccc12	-0.91%
CCCCCCN1C[C@@H](O)[C@H](n2cc(COC(=O)c3ccccc3)nn2)C[C@@H]1c1ccc(Cl)cc1	-2.39%
CC1(C)CC(=O)C(CC(=O)N2CCC(Cc3ccccc3)CC2)C(=O)C1	-5.62%
COc1ccc(N)cc1NC(=O)CN1CCOCC1	3.79%
S=C(Nc1ccccc1)Nc1ccc2ccccc2c1	-11.2%
